According to PubChem BioAssay AID1076 (NMMLSC, 2008):
Calls of active or inactive are those of the source.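 How the source made its calls: active means cell event count below 40, meaning activity score above 60 where score is 100 minus count; inactive means the rest.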

Assay: cytotoxicity in LNCaP prostate cells – cell-based, cell event count, single point, cytotoxicity control for prostate differentiation activator project, confirmation (AID 1076);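 further: counts scatter-gated live cells after medium removal discards detached dead cells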
Settings: LNCaP cell loss, flow cytometry event count, 4 d, stronger effect = lower value

Row | Structure (SMILES) | cell event count (at 100 µM) | cell event count (event count, at 10 µM)
1 | Cc1nc2ccccc2c(=O)n1-c1ccc(F)cc1 | 282 (inactive) | 155
2 | C[C@H]1CCC/C=C/C2C[C@H](O)CC2[C@H](O)/C=C/C(=O)O1 (stereo not given in full) | 23 (active) | 26
3 | CCn1c(=O)cc(OCC(=O)N2CCN(Cc3ccc4c(c3)OCO4)CC2)c2ccccc21 | 12 (inactive) | 240
4 | O=C(COc1ccc2ccccc2c1)N1CCN(C2CCN(Cc3ccccc3)CC2)CC1 | 35 (inactive) | 324
5 | Clc1ccc(COC(Cn2ccnc2)c2ccc(Cl)cc2Cl)cc1 (stereo not given) | 11 (inactive) | 82
6 | Cc1ccc(Cn2c(C)c3cnn(CC(=O)N4CCC5(CC4)OCCO5)c(=O)c3c2C)cc1 | 66 (inactive) | 202
7 | Cc1ccc2c(c1)[C@@H]1CN(C)CC[C@@H]1N2C(=O)Nc1cccc(C(F)(F)F)c1 | 13 (inactive) | 122
8 | Cc1cc(OCC(=O)O)c2c3c(c(=O)oc2c1)CCCC3 | 175 (inactive) | 157
9 | CCOc1ccc(C2SCC(=O)Nc3c2c(=O)[nH]n3C2CCCCCC2)cc1 (stereo not given) | 18 (inactive) | 101
10 | CCn1c(=O)cc(OCC(=O)N2CCC3(CC2)OCCO3)c2ccccc21 | 210 (inactive) | 411
